Source: PubChem (National Center for Advancing Translational Sciences (NCATS))
Rab9 prom act – qHTS Assay for Rab9 Promoter Activators; 320,000 compounds, 2.8% hits; Huh7 Rab9 promoter-luciferase reporter, luminescence, 24 h; Potency, µM (top dose mostly 9.22 µM), for the others: at the highest dose activation, negative = inhibition, usual class: activators; AID 485297, 2010; note: % of control where 0% means no effect; nearly all actives have a fitted effect of over 60% in size
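Huh7 reporter line, Rab9 promoter upstream of luciferase. Compound exposure 24 h at 37 °C in reduced-serum medium with 10% FBS. Read-out: luminescence.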
uPA generation – qHTS for Inhibitors of Cell Surface uPA Generation. cell surface uPA generation assay, qHTS. Potency, µM (top dose mostly 38.3 µM), without a hit: top-dose activity change, negative = inhibition, most hits filed as inhibitors. 330,000 compounds, 0.31% hits; active = well fitted inhibition curve with a large enough effect; inconclusive = small, poorly fitted or top-dose-only effect; inactive = no such curve, though single readings can be large or run the other way; tested in mouse RAW 264.7 cells; note: % is set by controls: 0 for no effect and ±100 for the full control effect; nearly all actives have a fitted effect of over 55% in size
FLuc counter – qHTS profiling assay for firefly luciferase inhibitor/activator using purifed enzyme and Km concentrations of substrates (counterscreen for miR-21 project); purified FLuc, Km substrates, luminescence inhibition; Potency, µM (doses to about 57.5 µM), inactives show at the highest dose activity change, negative = inhibition, actives largely listed as inhibitors; 360,000 compounds, 6.9% hits;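 note: plate controls were vehicle for no effect and reference inhibitor for full effect; nearly all actives have a fitted effect of over 55% in size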
Target sequence (P08659 whole entry, looked up): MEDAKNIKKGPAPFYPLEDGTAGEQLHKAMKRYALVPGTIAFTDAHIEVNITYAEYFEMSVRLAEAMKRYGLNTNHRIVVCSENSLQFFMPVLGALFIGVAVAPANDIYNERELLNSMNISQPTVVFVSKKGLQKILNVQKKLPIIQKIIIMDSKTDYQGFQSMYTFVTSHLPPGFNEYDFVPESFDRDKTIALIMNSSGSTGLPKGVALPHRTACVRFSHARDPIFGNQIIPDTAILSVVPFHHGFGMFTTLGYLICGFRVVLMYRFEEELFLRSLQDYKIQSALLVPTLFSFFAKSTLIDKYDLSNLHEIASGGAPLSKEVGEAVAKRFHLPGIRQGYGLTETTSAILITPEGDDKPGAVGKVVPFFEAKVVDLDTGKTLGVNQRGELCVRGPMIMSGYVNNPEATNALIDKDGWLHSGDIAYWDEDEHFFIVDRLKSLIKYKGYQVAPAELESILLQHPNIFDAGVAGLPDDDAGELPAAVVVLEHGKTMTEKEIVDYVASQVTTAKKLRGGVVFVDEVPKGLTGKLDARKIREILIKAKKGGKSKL
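Purified P. pyralis luciferase, 10 nM final, with Km-level 10 uM D-luciferin and 10 uM ATP in 50 mM Tris acetate pH 7.5, 10 mM Mg acetate, 0.01% Tween-20, 0.05% BSA; 6-point qHTS titration about 60 µM downward; luminescence read.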
SMN2 splice enh – qHTS Assay for Enhancers of SMN2 Splice Variant Expression; 210,000 compounds, 2.8% hits; HEK293 SMN2-luciferase splicing reporter, luminescence, 30-36 h; Potency, µM (doses to about 46.1 µM), for inactives: at the top dose activity change, positive = activation, most hits filed as activators; note: % of control where 0% means no effect; nearly all actives have a fitted effect of over 55% in size
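qHTS luciferase splicing reporter: luminescence rises when SMN2 exon 7 is included in transfected HEK293 cells. Compound exposure lasted 30-36 h at 37C, with 4.5 mM final sodium butyrate as control, followed by a ONE-Glo read.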
NPC1 prom act – qHTS Assay for NPC1 Promoter Activators | Huh7 NPC1 promoter luciferase reporter, 24 h | Potency, µM (series often up to 9.22 µM), for the others: at the highest dose activation, usual class: activators | 320,000 compounds, 2.4% hits; note: % of control where 0% means no effect; nearly all actives have a fitted effect of over 60% in size
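Luminescence read-out of NPC1 promoter-driven luciferase in stably transfected Huh7 cells; compounds delivered in DMSO and left 24 h at 37C, 5% CO2, qHTS titration format.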
ELG1 genotoxic – qHTS screen for small molecules that induce genotoxicity in human embryonic kidney (HEK293T) cells expressing luciferase-tagged ELG1. HEK293T ELG1-luciferase reporter, luminescence, 16 h. Potency, µM (doses to about 46 µM), inactives show top-dose activity change, positive = activation, most hits filed as activators. 330,000 compounds, 1.3% hits; note: % of control where 0% means no effect; nearly all actives have a fitted effect of over 60% in size
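HEK293T cells expressing luciferase-tagged ELG1 were exposed to compound or DMSO vehicle for 16 hr at 37 °C and 5% CO2. Luciferase activity was then measured with ONE-Glo after 30 min at room temperature.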
An asterisk follows results filed as active; ? = inconclusive; . = no result given; [ ] = another dose, or the depositor's remark. An excerpt weighted towards active compounds, which were near 7.3% of everything screened. Unless noted, calls come from the whole dose curve; as a rule, active = well fitted curve in the direction sought with a large enough effect; inconclusive = small, poorly fitted or top-dose-only effect, or another doubt; inactive = no such curve, though single readings can be large; an effect the other way counts as inactive or inconclusive. Potency is the fitted concentration of half-maximal effect.

SMILES	Rab9 prom act	uPA generation	FLuc counter	SMN2 splice enh	NPC1 prom act	ELG1 genotoxic
CC(=O)N1CCN(C)CC1	.	.	.	8%	.	.
C[C@H](NC(=O)[C@H](Cc1ccccc1)n1c(=O)[nH]c2ccccc2c1=O)C(=O)N1CCC(C(=O)O)CC1	-5%	4.5µM*	1%	.	21%	-2%
C=CCn1c(C)cc(C(=O)CSc2nnc(Cc3ccccc3)o2)c1C	7%	2%	15µM*	-7%	14%	1%
COc1ccc(NC(=O)NC2CCCCCCC2)cc1	1.4µM*	?	6µM*	.	0.89µM*	9.2µM*
CN(C)/C=C1\Oc2ccc3ccccc3c2C1=O	?	-4%	17µM*	18µM*	3.2µM*	14%
O=C(OCC(=O)C12CC3CC(CC(C3)C1)C2)c1ccccn1	4%	8%	?	.	3%	2%
COc1ccccc1NC(=O)COC(=O)c1cc(C)oc1C	.	-1%	.	.	.	1%
CNC(=O)Nc1cccc2cccnc12	-5%	0%	5%	.	-2%	-1%
COC(=O)c1sc(N2C(=O)c3oc4ccccc4c(=O)c3C2c2ccc(O)cc2)nc1C (centres undefined)	.	.	-6%	-6%	.	.
COc1ccc(CNC(=O)c2cc3c(=O)n(C)c4ccccc4c3n2C)c(OC)c1	.	.	4%	1%	.	.
CCN(c1cccc(C)c1)S(=O)(=O)c1ccc(N2CCCCS2(=O)=O)cc1	.	.	-12%	.	.	.
Clc1ccc(-c2cc(CN3CCCCC3)no2)cc1Cl	23%	-8%	19µM*	.	22%	10%
Cc1cc(C(=O)OCC(=O)N2CCN(C(=O)c3ccco3)CC2)c(C)n1-c1ccc(F)cc1	-24%	8%	-2%	-23%	-7%	-2%
O=C(Nc1nc(-c2ccc(Cl)cc2)cs1)C1=COCCO1	16%	0%	24µM*	.	?	7%
O=C(Nc1ccc(S(=O)(=O)Nc2nccs2)cc1)c1cc(-c2ccccc2)nc2ccccc12	-3%	-5%	?	20%	0%	-2%
Cc1ccc(NC(=O)C2C(=O)N(CCO)C3(C)CC2c2ccccc2O3)cc1 (centres undefined)	19%	1%	-1%	?	7%	10%
CC(Oc1ccc(F)cc1)C(=O)Nc1cc(-c2ccc(F)c(F)c2)no1 (centres undefined)	.	.	1%	.	.	.
C[C@H](Br)C(=O)Nc1ccc(C(=O)O)c(O)c1	.	.	.	-9%[9.22 µM]	.	.
CCN1C(=O)/C(=C/C2=Cc3ccccc3OC2C)SC1=S (centres undefined)	7%	-4%	13µM*	.	-2%	0%
O=C(Nc1cccc(F)c1)c1ccc(CSc2ccccc2)o1	21%	1%	19µM*	?	23%	19%
CC(=O)Nc1cccc(C(=O)NCc2ccc3c(c2)CCN3C(C)=O)c1	.	.	-8%	.	.	.
Cc1onc(-c2ccccc2Cl)c1C(=O)N1CCN(C(=O)c2ccco2)CC1	-2%	0%	4%	10%	0%	-6%
O=C(CCCC(=O)OCC(=O)c1cccs1)Nc1ccc(F)cc1	-2%	-6%	-12%	8%	-2%	0%
COc1cc(C(=O)Nc2cccc(-c3cn4cccnc4n3)c2)cc(OC)c1OC	6%	3%	?	-18%	0%	-10%
O=C(Nc1ccc2nc(SCC(=O)N3CCc4ccccc43)sc2c1)c1cccc(F)c1	.	.	-9%	.	.	.
CCc1nnc(NC(=O)CC(C)c2ccccc2)s1 (centres undefined)	-6%	12%	0%	.	-2%	4%
Cc1occc1C(=O)Nc1ccc2c(c1)OCO2	2.8µM*	-4%	24µM*	13µM*	3.5µM*	21µM*
Cc1ccc2oc(=O)n(CCCOc3ccccc3)c2c1	?	2%	24µM*	-2%	?	?
